Source: PubChem BioAssay AID493008 (The Scripps Research Institute Molecular Screening Center, 2010)
Screen size: about 340,000 compounds; about 800 (0.24%) were called active.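 The calls were made as follows: active = activation above the mean over all tested compounds plus 3 SD (cut at about 30% in these data); inactive = the rest.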 This excerpt belongs to a sample that is enriched for actives.

molecular target: Troponin I, cardiac muscle (Homo sapiens) + Troponin T, cardiac muscle (Homo sapiens) + Troponin C, slow skeletal and cardiac muscles (Homo sapiens) (UniProt P19429+P45379+P63316); assay: cardiac RTF calcium sensitivity activators, primary screen, biochemical, IANBD-TnC fluorescence, EC20 calcium (AID 493008); details: IANBD-labeled TnC RTF fluorescence at EC20 calcium; at 7.2 µM; hits give high values; 0% EC20 calcium, 100% full calcium;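 also: rise in fluorescence read as greater calcium sensitivity of cardiac thin filaments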

With `Cc1c(CCC(=O)O)c(=O)oc2cc3occ(-c4ccccc4)c3cc12` as the molecule, how does the activation read?
The activation was 5.11% (inactive).

How did the activation turn out when `CCN(CC)CCn1c2ccc(Cl)cc2c2nc(C)sc21` was run?
Its activation is 1.89% (inactive).

For `CN1CCNC(=O)C1CC(=O)NCCC1=CCCCC1` (centres undefined), which activation is on record?
The activation was 9.88% (inactive).

`O=C(COC(=O)c1ccncc1)Nc1ccc2c(c1)OCO2` was tested. Which activation did it give?
The activation was -5.52% (inactive).

Which activation does the source give for `CCOc1ccc(N(CC(=O)NCCOc2ccccc2OC)S(=O)(=O)c2ccccc2)cc1` here?
The activation was 2.75% (inactive).

Which activation does the source give for `CC1CN(Cc2ccccc2)C(=S)NC1=O` (centres undefined) here?
The activation was -1.27% (inactive).

For `O=C(NC(=O)N1CCOCC1)c1ccccc1`, which activation is on record?
Its activation is -4.59% (inactive).

With `CCCNCc1cc(OCC)c(OCC(=O)Nc2ccccc2)cc1Br` as the molecule, how does the activation read?
The activation was 4.49% (inactive).

With `O=C(C[n+]1cc(Br)cc2ccccc21)c1ccc(F)cc1` as the molecule, how does the activation read?
The activation was -1.35% (inactive).

With `CCC1CCCCN1C(=O)Nc1cccc(NC(=O)N2CCCCC2CC)c1` (centres undefined) as the molecule, how does the activation read?
The activation was -3.65% (inactive).

`CCc1ccc(CN(C)C(=O)CCc2nnc(-c3ccc(-c4ccccc4)cc3)o2)nc1` was tested. Which activation did it give?
Its activation is -1.69% (inactive).

With `COc1ccc(C(=O)Nc2ccc(-n3nncc3C(C)(C)C)cc2)cc1` as the molecule, how does the activation read?
The activation was -5.43% (inactive).

With `CN(c1ccccc1)S(=O)(=O)c1ccc(NC(=O)COc2ccccc2)cc1` as the molecule, how does the activation read?
The activation was 0.63% (inactive).

For `N#Cc1c(NCCO)ccc([N+](=O)[O-])c1NCCO`, which activation is on record?
The activation was -0.27% (inactive).

`O=C(O)/C=C/c1ccc(OCCCF)cc1` was tested. Which activation did it give?
Its activation is -2.79% (inactive).

How did the activation turn out when `CCOc1ccc2oc(C(=O)N(CC)CC(=O)Nc3ccc(NC(C)=O)cc3)c(C)c2c1` was run?
The activation was -0.31% (inactive).

With `O=C(NC1=CC(=O)c2ccccc2C1=O)c1ccccc1` as the molecule, how does the activation read?
Its activation is -2.47% (inactive).

For `O=C(c1cc(-c2ccc(O)cc2)on1)N1CCCc2ccccc21`, which activation is on record?
The activation was 6.06% (inactive).

`CCCC(C)C(=O)Nc1ccc(NC(C)=O)cc1` (centres undefined) was tested. Which activation did it give?
Its activation is -2.2% (inactive).

`COc1ccc(OC)c(Cc2cnc3nc(N)nc(N)c3c2C)c1` was tested. Which activation did it give?
The activation was 0.81% (inactive).

For `CCCCNC(=O)Nc1c(C)cc(SC#N)cc1C`, which activation is on record?
The activation was -8.62% (inactive).

`C/C(N)=C(/C#N)C(=O)COC(=O)C1=NN(c2ccccc2)C(=O)CC1` was tested. Which activation did it give?
Its activation is 1.28% (inactive).

`OCC[C@H]1C[C@@H](O)[C@H](O)[C@]2(OCCCc3ccccc32)O1` was tested. Which activation did it give?
The activation was 2.9% (inactive).

`Oc1ccc(-c2nc3ccccc3nc2-c2ccc(O)cc2O)c(O)c1` was tested. Which activation did it give?
Its activation is 2.23% (inactive).

With `CCOc1ccc(OCC(=O)OC(C)C(=O)NC2CCCCC2C)cc1` (centres undefined) as the molecule, how does the activation read?
Its activation is 0.95% (inactive).

Which activation does the source give for `Brc1ccc(C2=CC(c3ccco3)n3ncnc3N2)cc1` (centres undefined) here?
Its activation is 245% (active).

How did the activation turn out when `CN(C)c1ccc(/C=C2\NC(=S)N(Cc3ccccc3)C2=O)cc1` was run?
The activation was 66% (active).

Which activation does the source give for `Nc1nc(SCC(=O)N2CCN(S(=O)(=O)c3ccc(Cl)cc3)CC2)n[nH]1` here?
The activation was 11.6% (inactive).

`COc1ccccc1C(=O)Nc1nc2nc(-c3ccccc3)cc(=O)n2[nH]1` was tested. Which activation did it give?
The activation was 5.39% (inactive).

For `CC1=C(C(N)=O)C(c2ccc(Br)cc2)n2ncnc2N1` (centres undefined), which activation is on record?
The activation was -0.09% (inactive).

With `Cc1nc(N)sc1-c1ccccc1` as the molecule, how does the activation read?
Its activation is -3.97% (inactive).

Which activation does the source give for `COc1cc(S(=O)(=O)N2CCN=C2c2ccccc2)ccc1Cl` here?
Its activation is -3% (inactive).

For `O=S(=O)(Cc1nnnn1-c1ccc(Br)cc1)c1ccc(F)cc1`, which activation is on record?
Its activation is 1.13% (inactive).

For `Cc1cccc(NC(=O)CN2CCN(CC(=O)NCC3(N4CCCCC4)CCCCC3)CC2)c1C`, which activation is on record?
The activation was -1.57% (inactive).

With `Cc1ccccc1NC(=O)CCNS(=O)(=O)c1ccc2[nH]c(=O)oc2c1` as the molecule, how does the activation read?
Its activation is -6.99% (inactive).

Which activation does the source give for `CC1(C)Cc2nc3sc4c(SCC(=O)NC(c5ccccc5)c5ccccc5)ncnc4c3cc2CO1` here?
The activation was -4.73% (inactive).

With `CCn1cc(C(=O)N2CC=C(c3ccccc3)CC2)c(=O)c2ccc(C)nc21` as the molecule, how does the activation read?
The activation was -3.54% (inactive).

With `S=C(Nc1ccc2c(c1)OCO2)N1CCCC1` as the molecule, how does the activation read?
Its activation is 8.04% (inactive).

Which activation does the source give for `O=C(CSc1ncnc2sccc12)N1CCN(C(=O)c2cccs2)CC1` here?
The activation was 0.04% (inactive).

With `CCCc1cc(=O)[nH]c(SCC(=O)Nc2ccc(S(=O)(=O)N3CCCC3)cc2)n1` as the molecule, how does the activation read?
The activation was -0.74% (inactive).

For `CCN(CC)c1ccc2oc(=O)c(C)nc2c1`, which activation is on record?
Its activation is 59.9% (active).

Which activation does the source give for `CCC1(C)COC(c2ccc(OC)c(OC)c2)OC1` (centres undefined) here?
Its activation is 15.5% (inactive).

With `CC1CCCC(C)N1C(=O)CN1CCN(c2nc(-c3ccc(F)cc3)cs2)CC1` (centres undefined) as the molecule, how does the activation read?
The activation was -5.89% (inactive).

Which activation does the source give for `CCCN(CCC)S(=O)(=O)c1ccc(C(=O)N2CC3CCC(CC3)C2)cc1` here?
Its activation is -0.05% (inactive).

`O=C(COC(=O)c1cccc(Br)c1)Nc1cccc2c1C(=O)c1ccccc1C2=O` was tested. Which activation did it give?
The activation was -3.82% (inactive).

How did the activation turn out when `CN(C)C(CNC(=O)c1ccc(S(=O)(=O)NCc2ccco2)cc1)c1ccccc1` (centres undefined) was run?
Its activation is -0.95% (inactive).

`COc1ccc(/C=C/C(=O)OCC(=O)NC2CCCCCC2)cc1OC` was tested. Which activation did it give?
The activation was -4.52% (inactive).

Which activation does the source give for `C[C@H](NC(=O)c1[nH]cnc1C(=O)Nc1nccs1)c1ccccc1` here?
Its activation is -1.35% (inactive).

Which activation does the source give for `O=C(/C=C(O)/C=C/c1ccc(O)cc1)/C=C/c1ccc(O)cc1` here?
Its activation is 40.2% (active).

Which activation does the source give for `CC1CCCN(S(=O)(=O)c2ccc(-c3ccc(=O)[nH]n3)o2)C1` (centres undefined) here?
Its activation is 0.69% (inactive).

Which activation does the source give for `Cc1ccc(C2=CSC3=NS(=O)(=O)CCN23)cc1C` here?
Its activation is 13.6% (inactive).

How did the activation turn out when `Cc1cc(-c2n[nH]c(=S)n2/N=C/C(Br)=C/c2ccccc2)n[nH]1` was run?
The activation was 0.67% (inactive).

With `CCOC(=O)c1cc2n(c1N)-c1ccccc1C2=O` as the molecule, how does the activation read?
The activation was 40.9% (active).

How did the activation turn out when `Cc1ccnc(N2CCN(C(=O)CSc3nc4ccccc4nc3N3CCCCC3)CC2)c1` was run?
Its activation is 0.05% (inactive).

With `COc1ccc(C(=O)Oc2ccc(-c3nnco3)cc2)cc1S(=O)(=O)N1CCOCC1` as the molecule, how does the activation read?
The activation was 5.67% (inactive).

Which activation does the source give for `CN1C(=O)c2cccc3c(N)ccc(c23)C1=O` here?
Its activation is 1160% (active).

With `O=S(=O)(NCCc1ccc(Cl)cc1)c1cccs1` as the molecule, how does the activation read?
Its activation is -0.86% (inactive).

`COc1ccc(CN(C)C(=S)Nc2ccc(Cl)cc2Cl)cc1` was tested. Which activation did it give?
The activation was 5.9% (inactive).

`CSCC[C@H](NC(=O)NCc1cccs1)C(=O)O` was tested. Which activation did it give?
Its activation is 4.37% (inactive).
